The target of test [1] is Cellular tumor antigen p53 (Homo sapiens) (UniProt P04637). Put plainly: Primary qHTS for small molecule compounds that upregulate eGFP-tagged delta133p53alpha (in N-terminal) cells. (AID 2060322).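 Note: cells pre-induced with doxycycline then dosed without doxycycline; series mostly up to about 56 µM; 0% = DMSO vehicle and 100% = reference activator; nearly all actives have a fitted effect of over 75% in size.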 The settings on record: NCI-H358 eGFP-delta133p53alpha fluorescence, 24 h; activation: active compounds read high. In short, it runs like this:
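NCI-H358 cells pre-induced 24 h with 10 ng/ml doxycycline for eGFP-delta133p53alpha, plated dox-free and exposed 24 h at 37C to titrated compounds. Fixed, Hoechst-stained; gated GFP peak intensity by laser scanning cytometry, normalized to DMSO (0%) and 57.5 uM 5-azacytidine (100%).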

The nature of test [2]: BET inhibitor-based combinations targeting novel dependencies in MECOM-rearranged (r) AML: SET-2 cell line (AID 2202231).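 For viability: plate controls were DMSO treated cells for no effect and wells without cells for full effect.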 Note: nearly all actives have a fitted effect of over 35% in size. Note: potency is the fitted concentration of half-maximal effect. The settings on record: SET-2 AML cells viability, CellTiter-Glo luminescence, 48 h; viability: active compounds read low, concentration not given here. In short, it runs like this:
(§1)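 Luminescent ATP readout (CellTiter-Glo) after 48 hr drug exposure gives viability. Curves span 11 concentrations and are normalized to DMSO and empty wells. Activity is reported as area under the curve and its Z-transform within each cell line.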
(Cellular ATP, detected with luciferase, serves as a proxy for viable cell number.)

Test [3] in a line: BET inhibitor-based combinations targeting novel dependencies in MECOM-rearranged (r) AML: OCI-AML3 cell line (AID 2202232).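 For viability (% of control): series mostly up to about 46 µM; plate controls were DMSO vehicle wells for no effect and wells without cells for full effect.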 Note: nearly all actives have a fitted effect of over 35% in size. Note: potency is the fitted concentration of half-maximal effect. As to conditions: Potency: OCI-AML3 viability. In short, it runs like this:
as §1

A short description of test [4]: BET inhibitor-based combinations targeting novel dependencies in MECOM-rearranged (r) AML: MV-4-11 cell line (AID 2202233).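 For viability, % of control: plate controls were DMSO for no effect and blank wells for full effect.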 Note: nearly all actives have a fitted effect of over 45% in size. Note: potency is the fitted concentration of half-maximal effect. The procedure, abridged: (§2)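 Luminescent ATP readout (CellTiter-Glo, 15 min at room temperature) after 48 hr drug exposure gave viability. Dose-response curves, normalized to DMSO and empty-well controls, were summarized as area under the curve and its mean-centred Z-score.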

Test [5] can be described thus: BET inhibitor-based combinations targeting novel dependencies in MECOM-rearranged (r) AML: HNT-34 cell line (AID 2202234).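 For viability (% of control): plate controls were vehicle wells for no effect and cell-free wells for full effect.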 Note: nearly all actives have a fitted effect of over 35% in size. Note: potency is the fitted concentration of half-maximal effect. The procedure, abridged:
as §2

The nature of test [6]: BET inhibitor-based combinations targeting novel dependencies in MECOM-rearranged (r) AML: UCSD-AML1 cell line (AID 2202235).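 For viability (% of control): series mostly up to about 46 µM; plate controls were DMSO vehicle wells for no effect and blank wells for full effect.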 Note: nearly all actives have a fitted effect of over 40% in size. Note: potency is the fitted concentration of half-maximal effect. The procedure, abridged:
as §2

A short description of test [7]: BET inhibitor-based combinations targeting novel dependencies in MECOM-rearranged (r) AML: AML-191 cell line (AID 2202236; note: nearly all actives have a fitted effect of over 35% in size; note: potency is the fitted concentration of half-maximal effect;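 for viability (% of control): plate controls were vehicle wells for no effect and wells without cells for full effect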). In short, it runs like this: as §1
Test [8] in a line: BET inhibitor-based combinations targeting novel dependencies in MECOM-rearranged (r) AML: AML-194 cell line (AID 2202237; note: nearly all actives have a fitted effect of over 40% in size; note: potency is the fitted concentration of half-maximal effect;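 for viability (% of control): plate controls were vehicle wells for no effect and wells without cells for full effect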). The procedure, abridged: as §1

Several values for one entry are separate records, joined by “and”; a condition that tells them apart may be missing. Equal entries are not always repeated. Records with an inconclusive call do not appear. Values without a mark were called inactive. Activity calls are given as the source filed them. Calls come from the whole dose curve; as a rule, active = well fitted curve in the direction sought with a large enough effect; inconclusive = small, poorly fitted or top-dose-only effect, or another doubt; inactive = no such curve, though single readings can be large; an effect the other way counts as inactive or inconclusive. Non-standard residues stand in square brackets, D forms with d. Residues, ends and D or L forms follow the SMILES beside them. *: point of attachment. Sta = CC(C)C[C@H](N)[C@@H](O)CC(=O)O; Isovaleryl = CC(C)CC(=O)*

By viability is commonly meant a read-out of living cells in per cent, often relative to untreated cells.

Sequence of Cellular tumor antigen p53 (Homo sapiens) (P04637 whole entry, looked up): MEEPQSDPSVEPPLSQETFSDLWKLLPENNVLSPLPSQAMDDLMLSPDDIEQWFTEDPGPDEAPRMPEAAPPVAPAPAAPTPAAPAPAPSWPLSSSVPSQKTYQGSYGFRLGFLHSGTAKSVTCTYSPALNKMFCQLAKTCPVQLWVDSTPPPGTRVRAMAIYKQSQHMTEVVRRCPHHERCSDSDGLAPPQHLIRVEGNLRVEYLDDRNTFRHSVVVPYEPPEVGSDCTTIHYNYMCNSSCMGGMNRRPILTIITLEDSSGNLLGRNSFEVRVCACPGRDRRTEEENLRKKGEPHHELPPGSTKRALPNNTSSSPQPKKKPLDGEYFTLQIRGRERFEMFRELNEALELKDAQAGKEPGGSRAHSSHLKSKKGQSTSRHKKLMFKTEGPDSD

With `CC(C)(CO)[C@@H](O)C(=O)NCCC(=O)O`, the activation in test [1] is -14.4%. In addition, in test [2], the viability was 117%. The Potency entry in test [3], in test [4], in test [5], in test [6], in test [7] and in test [8] was “inactive” throughout.

For the compound `O=C(NC(Cc1cc(=O)[nH]c2ccccc12)C(=O)O)c1ccc(Cl)cc1` (centres undefined), in test [1], the activation is -0.837% and -7.77%. The viability in test [2] was 120%. Besides, the Potency entry in test [3], in test [4], in test [5], in test [6], in test [7] and in test [8] was “inactive” throughout.

Take `CCn1cc(C(=O)O)c(=O)c2cc(F)c(N3CCNCC3)cc21`: the activation in test [1] was -8.37% and 13.6%. In addition, the viability in test [2] is 96.1%. Besides, the Potency result in test [3], in test [4], in test [5], in test [6], in test [7] and in test [8] was “inactive” in each case.

For the compound `CC(C)CC(=O)N[C@H](C(=O)N[C@H](C(=O)N[C@@H](CC(C)C)[C@@H](O)CC(=O)N[C@@H](C)C(=O)N[C@@H](CC(C)C)[C@@H](O)CC(=O)O)C(C)C)C(C)C` (Isovaleryl-VV[Sta]A[Sta]-OH), in test [1], the activation is -1.4%. Further, in test [2], the viability was 117%. For the same compound, the Potency entry in test [3], in test [4], in test [5], in test [6], in test [7] and in test [8] was “inactive” throughout.

Take `O=P(O)(O)C(O)(Cn1ccnc1)P(=O)(O)O`: in test [1], the activation is -20.1%. Moreover, in test [2], the viability is 112%. Further, the viability (% of control) in test [3] was 121% [at 5.12 µM]; in test [5] it was 108% [at 5.12 µM]; in test [7], 112% [at 5.12 µM]; in test [8] it was 119% [at 5.12 µM]. In addition, the viability, % of control in test [4] is 141% [at 5.12 µM].

`NCCCC(O)(P(=O)(O)O)P(=O)(O)O`: the activation in test [1] is 36.7% and -7.88%. The viability in test [2] was 114%. Moreover, the Potency entry in test [3], in test [4], in test [5], in test [6], in test [7] and in test [8] was “inactive” each time.

Take `COC(=O)Nc1nc2ccc(Sc3ccccc3)cc2[nH]1`: the activation in test [1] is -17.6% and 21.8%. Also, the Potency was 1180 nM (active) in test [2]; 742 nM (active) in test [3]; 934 nM (active) in test [4]; 525 nM (active) in test [5]; 468 nM (active) in test [6]; 468 nM (active) in test [7]. For the same compound, in test [8], the Potency is 417 nM (active).

Consider `CC(=O)OCCN1C(=O)c2c(C)nc3ccc(S(=O)(=O)N4CCOCC4)cc3c2C1=O`, for which the activation in test [1] is 22.9%. Moreover, the viability in test [2] was 121%. The Potency entry in test [3], in test [4], in test [5], in test [6], in test [7] and in test [8] was “inactive” throughout.

`Cc1noc(-c2ccc(CSCCC(=O)O)cc2)c1NC(=O)OC(C)c1ccccc1Cl` (centres undefined): the activation in test [1] is -1.99%. For the same compound, in test [2], the viability is 114%. Also, the Potency entry in test [3], in test [4], in test [5], in test [7] and in test [8] was “inactive” in each case.

Turning to `CC(N)C12CC3CC(CC(C3)C1)C2` (centres undefined), in test [1], the activation is -14.2% and 12.7%. Also, the viability in test [2] is 106%. Also, the Potency result in test [3], in test [4], in test [5], in test [6], in test [7] and in test [8] was “inactive” in each case.

Consider `NS(=O)(=O)c1cccc2c1C(=O)c1cccc(O)c1C2=O`, for which the activation in test [1] was -16%. Besides, the Potency is 2950 nM (active) in test [2]; 1660 nM (active) in test [3]; 332 nM (active) in test [4]; 1860 nM (active) in test [5]; 2090 nM (active) in test [6]; 2630 nM (active) in test [8].

Consider `C[C@@H]1CN(c2c(F)c(N)c3c(=O)c(C(=O)O)cn(C4CC4)c3c2F)C[C@H](C)N1`, for which, in test [1], the activation is 22.7%. Besides, the viability in test [2] is 102%. Also, the Potency entry in test [3], in test [4], in test [5], in test [6], in test [7] and in test [8] was “inactive” in each case.

Regarding `CN1CCN2c3ncccc3Cc3ccccc3C2C1` (centres undefined), the activation in test [1] is -22.2%. Besides, the viability in test [2] is 102%. Moreover, the Potency entry in test [3], in test [4], in test [5], in test [6], in test [7] and in test [8] was “inactive” in each case.

Take `CC#CCn1c(N2CCC[C@@H](N)C2)nc2c1c(=O)n(Cc1nc(C)c3ccccc3n1)c(=O)n2C`: in test [1], the activation is 6.37%. The viability in test [2] was 113%. Further, the Potency entry in test [3], in test [4], in test [5], in test [6] and in test [8] was “inactive” each time.

For `CN1CCN(c2cc(C(=O)Nc3ccc4c(c3)-c3c(c(C(N)=O)nn3-c3ccc(F)cc3)CC4)c(Cl)cn2)CC1`, in test [1], the activation is 10.2%. Moreover, the Potency in test [2] is 8330 nM (active); in test [3] it was 16600 nM (active); in test [4], 7420 nM (active); in test [5], 7420 nM (active); in test [7], 8330 nM (active); in test [8] it was 8330 nM (active).

`Cc1ccccc1N1C(=O)c2cc(S(N)(=O)=O)c(Cl)cc2NC1C` (centres undefined): in test [1], the activation is -15.9% and -14.5%. Also, in test [2], the viability is 115%. Further, the Potency result in test [3], in test [4], in test [5], in test [6], in test [7] and in test [8] was “inactive” throughout.

With `NS(=O)(=O)c1cc2c(cc1Cl)NC(C(Cl)Cl)NS2(=O)=O` (centres undefined), the activation in test [1] is -14.1% and -9.47%. In addition, in test [2], the viability is 112%. In test [3], the Potency is 16600 nM (active). For the same compound, the Potency entry in test [4], in test [5], in test [6] and in test [8] was “inactive” in each case.

Regarding `COC(=O)Nc1cc(Nc2cc(NC3CC3)c3ncc(C#N)n3n2)c(Cl)c(N2CCN(C)CC2)c1`, in test [1], the activation was -10.3%. Besides, the Potency in test [2] was 2950 nM (active); in test [3], 3320 nM (active); in test [4], 833 nM (active); in test [5], 1320 nM (active); in test [6], 2630 nM (active); in test [8], 2630 nM (active).

For `COc1cc(NC(=O)c2ccc(-c3ccc(Cl)cc3)o2)cc(OC)c1`, in test [1], the activation was 1.2%. For the same compound, the viability in test [2] is 110%. The Potency result in test [3], in test [4], in test [5], in test [7] and in test [8] was “inactive” each time.

The record behind these values is PubChem BioAssay (NCATS).
